CYP2C19 act: human CYP2C19 activators, primary screen, biochemical, luminescence; 96,000 tested, under 10 active; AID 1025, 2008; recombinant CYP2C19, luciferin-H EGE luminescence; stronger effect = higher value; 0 = fully inhibited enzyme, 1 = untreated enzyme; activation factor at 5 µM; Cytochrome P450 2C19 (Homo sapiens), P33261;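 active = activation factor of at least 2 at 5 µM in the primary screen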;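 also: 0 = wells with 2.5 mM tranylcypromine and 1 = vehicle-only wells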
Target sequence (P33261 whole entry, looked up): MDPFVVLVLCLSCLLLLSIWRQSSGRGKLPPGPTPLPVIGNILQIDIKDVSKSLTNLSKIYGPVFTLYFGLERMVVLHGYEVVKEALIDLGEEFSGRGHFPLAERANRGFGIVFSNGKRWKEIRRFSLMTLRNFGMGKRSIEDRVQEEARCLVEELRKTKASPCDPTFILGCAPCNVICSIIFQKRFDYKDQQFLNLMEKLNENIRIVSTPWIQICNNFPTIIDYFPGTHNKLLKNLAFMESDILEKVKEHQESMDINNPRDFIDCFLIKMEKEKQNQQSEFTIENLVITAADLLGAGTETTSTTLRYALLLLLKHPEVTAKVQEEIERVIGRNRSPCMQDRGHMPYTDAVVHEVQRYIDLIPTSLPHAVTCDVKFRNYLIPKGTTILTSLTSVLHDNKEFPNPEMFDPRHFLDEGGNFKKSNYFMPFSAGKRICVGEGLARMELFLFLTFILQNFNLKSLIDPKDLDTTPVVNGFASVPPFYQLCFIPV
CYP2C9 inhib: blockers of cytochrome P450 2C9 activity – biochemical, luminescence, ADME assay, primary screen. CYP2C9 Supersomes, luciferin-H conversion. inhibition, % at 5 µM. hit rate 20% among 96,000. AID 777, 2007;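 active = blocking of liver enzyme CYP2C9 beyond about 50% at 5 µM, limit read from the data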
PLK1 kinase inh: human PLK1 kinase inhibitors, primary screen, biochemical, TR-FRET. Serine/threonine-protein kinase PLK1 (Homo sapiens), P53350. recombinant PLK1 kinase, TR-FRET peptide phosphorylation. inhibition, % at 10 µM. hit rate 0.53% among 97,000. AID 619, 2007;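 active = inhibition of 50% or more in the single-concentration screen; inactive = inhibition below 50%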;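 also: 0% = DMSO max control and 100% = H-89 dihydrochloride min control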
CYP2C19 inh: blockers of cytochrome P450 2C19 activity – biochemical, luminescence, ADME assay, primary screen; CYP2C19 Supersomes, luciferin-H EGE luminescence, 30 min; P33261; inhibition, % at 5 µM; hit rate 21% among 96,000; AID 778, 2007;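 active = CYP2C19 inhibition above a set limit at 5 µM in the primary screen, cut at about 50% in these data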;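 also: plate controls were negative control wells for no effect and 2.5 mM tranylcypromine positive control for full effect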
PLK1 PBD inh: Plk1 polo box domain binding inhibitors, primary screen, biochemical, fluorescence polarization; Plk1 PBD phosphopeptide binding; hit rate 0.13% among 97,000; inhibition, %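 (tested at about 20 µM)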; in the data active = inhibition above about 34%, passing the limit was not always enough
CYP2C9 activ: human CYP2C9 activators, primary screen, biochemical, luminescence. Cytochrome P450 2C9 (Homo sapiens), P11712. recombinant CYP2C9, luciferin-H conversion; stronger effect = higher value; factor 1 = untreated enzyme, 0 = blocked. activation factor at 5 µM. hit rate 1.4% among 96,000. AID 1024, 2008;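 active = activation factor of 2 or more for CYP2C9 at a 5 µM dose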;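 also: 0 = sulfaphenazole-blocked wells and 1 = vehicle-only wells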
* = called active by the depositor; . = no result shown. In the library only some 28% were active in any assay of this set; here they are far more common.

SMILES	CYP2C19 act	CYP2C9 inhib	PLK1 kinase inh	CYP2C19 inh	PLK1 PBD inh	CYP2C9 activ
O=C(CC1Nc2ccccc2NC1=O)NC1CCCCC1 (stereo not given)	0.9	-122.4	-4.1	10.7	20.4	2.2*
COC(=O)c1c(NC(=O)c2ccco2)sc(C(=O)N(C)C)c1C	.	.	-10.8	.	-6.8	.
Cc1cc(C)cc(NC(=O)NC2CCN(CC(=O)Nc3c(C)cc(C)cc3C)CC2)c1	.	.	-6.1	.	-0.6	.
O=C(NC(=Nc1ccccc1)N1CCOCC1)Nc1ccccc1	0.5	56.4*	-6.5	54.7*	-4.4	0.4
Cc1c(Br)c([N+](=O)[O-])nn1C(C)C(=O)N1CCCc2ccccc21 (stereo not given)	0.4	41.0	-13.6	58.1*	-3.3	0.6
COc1cccc2c(=O)n(CC(=O)NC3CCCCC3)ccc12	0.7	-117.7	-9.2	27.7	-18.2	2.2*
CC(Oc1ccc(Cl)cc1Cl)C(=O)Nc1ncccn1 (stereo not given)	0.3	19.0	-3.1	69.1*	-4.2	0.8
Cc1cc(/C=C(/C#N)c2nc3ccccc3[nH]2)c(C)n1-c1cccc([N+](=O)[O-])c1	0.6	80.6*	-5.9	40.1	4.0	0.2
C=CCSc1nnc2c(n1)OC(c1cccnc1)N(C(C)=O)c1ccccc1-2 (stereo not given)	1.1	1.1	0.8	-7.2	10.4	1
CCCCC(c1nnnn1CCOC)N1CCN(c2cccc(OC)c2)CC1 (stereo not given)	0.3	53.6*	.	69.7*	.	0.5
Cc1ccc2cc(C(c3nnnn3Cc3ccccc3)N3CCN(c4ccccc4)CC3)c(=O)[nH]c2c1 (stereo not given)	0.8	30.3	-6.8	22.9	25.3	0.7
Cc1noc(C)c1COc1cccc(C(=O)OCC(=O)N2CC(=O)Nc3ccccc32)c1	0.4	63.1*	-12.0	58.9*	-9.6	0.4
CNC(=O)C(=O)NCCc1ccc(Cl)cc1	0.5	3.4	-2.2	48.4	-15.2	1
Cc1nnc(Oc2ccccc2F)c2ccccc12	0.8	-21.9	-2.8	23.3	15.0	1.2
Fc1ccc(Cn2c(SCc3ccc(F)c(F)c3)nnc2C(F)(F)F)cc1	0.3	56.7*	-14.0	67.4*	14.3	0.4
O=c1[nH]c(=O)n(Cc2ccco2)c2c1C(C(F)(F)F)(C(F)(F)F)N=C(CCc1ccccc1)N2	0.8	67.9*	0.5	22.0	-20.1	0.3
COc1ccc(/C=C/C(=O)NC(=S)NNC(=O)c2cccnc2)cc1OC	1.1	14.5	-7.1	-8.9	-17.7	0.9
CCN1C(=O)c2cccc3c(S(=O)(=O)Nc4ccccc4)ccc1c23	0.4	100.3*	-16.0	60.3*	-0.4	0
O=C(Cn1cnc2ccccc2c1=O)c1ccc2ccccc2c1	0.7	12.6	-2.4	28.8	-6.1	0.9
COc1c2ccc(C(=O)NCCCCc3ccccc3)cc2nn1C	0.9	3.7	-4.9	11.3	19.3	1
C=CCn1c(COc2ccc(CC)cc2)nnc1SC/C(O)=C(\C#N)c1nc2ccccc2[nH]1	0.9	41.7	-9.4	12.2	0.6	0.6
O=C(COC(=O)c1cc(S(=O)(=O)N2CCOCC2)ccc1Cl)Nc1ccc2c(c1)OCO2	0.3	61.1*	.	68.3*	.	0.4
O=C(Nc1ccc(Br)cc1)N1CCCCCCC1	0.1	-3.6	-2.4	92.7*	5.8	1
Cn1ccnc1SCC(=O)Nc1ccc2nc(SCC(=O)NC3CC3)sc2c1	0.8	62.0*	3.1	18.7	-2.1	0.4
CC(=O)N1CCc2cc(S(=O)(=O)N3c4ccccc4CC3C)ccc21 (stereo not given)	0.9	29.6	-0.6	13.9	3.8	0.7
O=S(=O)(NCC1CCCO1)c1ccc(Br)s1 (stereo not given)	0.3	-14.9	-4.4	71.0*	-9.7	1.1
O=C1C2(CCC13COC(c1ccc(O)cc1)OC3)COC(c1ccc(O)cc1)OC2 (stereo not given)	1.1	-4.0	-5.0	-8.7	-14.6	1
